In PubChem BioAssay AID778 (Sanford-Burnham Center for Chemical Genomics, 2007):
Hit rate of the full screen: of about 96,000 compounds, about 20,000 (21%) were called active. Not all results are given here. A number with no mark means an inactive call.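 Rule for the calls: active = CYP2C19 inhibition above a set limit at 5 µM in the primary screen (cut at about 50% in these data); inactive = the rest.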

Molecular target: Cytochrome P450 2C19 (Homo sapiens) (UniProt P33261)
Experiment: blockers of cytochrome P450 2C19 activity – biochemical, luminescence, ADME assay, primary screen (AID 778);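 note: plate controls were negative control wells for no effect and 2.5 mM tranylcypromine positive control for full effect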
Settings: CYP2C19 Supersomes, luciferin-H EGE luminescence, 30 min; at 5 µM; stronger effect = higher value

Cytochrome P450 2C19 (Homo sapiens), sequence (P33261 whole entry, looked up): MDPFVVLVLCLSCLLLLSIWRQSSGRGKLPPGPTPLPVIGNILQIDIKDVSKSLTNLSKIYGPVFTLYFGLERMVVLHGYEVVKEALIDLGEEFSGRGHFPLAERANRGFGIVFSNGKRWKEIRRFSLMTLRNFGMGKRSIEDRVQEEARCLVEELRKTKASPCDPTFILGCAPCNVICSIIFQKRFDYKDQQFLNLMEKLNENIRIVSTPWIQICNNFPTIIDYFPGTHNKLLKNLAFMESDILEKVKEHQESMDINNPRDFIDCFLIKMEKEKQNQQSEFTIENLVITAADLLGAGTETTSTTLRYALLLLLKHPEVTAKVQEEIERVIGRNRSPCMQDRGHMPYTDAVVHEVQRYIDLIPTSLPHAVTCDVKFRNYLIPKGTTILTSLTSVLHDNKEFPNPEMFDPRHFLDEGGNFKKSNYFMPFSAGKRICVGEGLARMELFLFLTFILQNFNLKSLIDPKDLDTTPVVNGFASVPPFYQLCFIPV

| SMILES | inhibition |
| --- | --- |
| COc1cc(Cl)c(C)cc1NC(=O)CSc1nnc(-c2ccco2)n1CC(C)C | 96.1% (active) |
| Cn1nnnc1SCC(=O)Nc1ccccc1C(=O)NC1CC1 | -4.1% |
| COc1ccc(CCn2nnnc2C(c2ccccc2)N2CCN(C)CC2)cc1OC (stereo not drawn) | 2.7% |
| CS(=O)(=O)N1CCN(c2cccc(Cl)n2)CC1 | 46.3% |
| COc1ccc(C(=O)Nc2ccc3c(c2)OCO3)cc1OC | 39.8% |
| O=C(CN1CCN(CC(=O)Nc2ccc3c(c2)OCO3)CC1)Nc1ccc(F)cc1 | 16.8% |
| Cc1noc(C)c1S(=O)(=O)NCCc1ccc(S(N)(=O)=O)cc1 | -13.5% |
| Cc1ccc(S(=O)(=O)c2c(N)n(C)c3nc4ccccc4nc23)cc1 | 47.7% |
| CCCc1ccc(OCC(=O)NNC(=S)NC(=O)c2ccco2)cc1 | 8.7% |
| CCOC(=O)CCc1c(C)c(C#N)c2[nH]c3ccccc3n2c1=O | 27.1% |
| COc1cccc2c(=O)n(CC(=O)N3CCCCCC3)ccc12 | 56.9% (active) |
| COC(=O)c1ccc(NC(=O)CSc2nnc(Cc3cccn3C)n2-c2ccc(F)cc2)cc1 | 22.5% |
| O=C(c1ccco1)N1CCN(C(=O)C2CC(c3ccc(Cl)c(Cl)c3)=NO2)CC1 (stereo not drawn) | 53.8% (active) |
| CCOC(=O)N1CCC(Nc2c(NCCCN3CCN(CC)CC3)c(=O)c2=O)CC1 | 4% |
| CC(=O)NS(=O)(=O)c1ccc(NC(=O)/C=C/c2ccccc2Cl)cc1 | 4% |
| COc1ccc2c(c1)CCc1c(C(=O)N3CCc4ccccc4C3)noc1-2 | 74.1% (active) |
| COc1ccc(NC(=O)Nc2ccc3nsnc3c2)cc1 | 20.3% |
| CCOCCCNC(=O)C(NC(=O)c1ccc(=O)[nH]c1)c1ccc(Cl)cc1 (stereo not drawn) | -4.8% |
| CCOc1ccccc1NC(=O)Nc1cc(OC)ccc1OC | 1.1% |
| N#Cc1cc([N+](=O)[O-])ccc1Oc1cccc(/C=N/NC(=O)c2ccc(Cl)cc2)c1 | 41.8% |
| CN1CCCC(OC(=O)COc2ccc(Br)cc2)C1 (stereo not drawn) | 27% |
| O=C1CCC(C(=O)Nc2ccc(OC(F)F)cc2)N1 (stereo not drawn) | 0% |
| Cc1csc(=NC(=O)c2ccccc2)n1CCO | 49.7% |
| S=C1NC(c2ccccc2)=NCN1c1ccc(Br)cc1 | 52.3% (active) |
| CCOC(=O)Nc1ccc2c(c1)N(C(=O)CN1CCN3CCCC3C1)c1ccccc1CC2 (stereo not drawn) | 18.2% |

| SMILES | inhibition |
| --- | --- |
| FC(F)(F)COc1nc(N2CCCCC2)nc(N2CCNCC2)n1 | -9.3% |
| CCN(CC)C(=O)CSc1nc2ccccc2n1CC(=O)N1CCN(c2ccccc2OC)CC1 | 27% |
| O=C(NCc1ccccn1)c1cnc2sccn2c1=O | -12.6% |
| CSCC[C@H](NC(=O)NCc1cccs1)C(=O)O | -4.9% |
| CC(C(=O)O)N1C(=O)c2cccc3cccc1c23 (stereo not drawn) | -13.8% |
| Cc1cc(NCc2ccco2)n2c(nc3ccccc32)c1C#N | 0.2% |
| CCOC(=O)c1sc(C)c2c1NC(C)(c1cccc3ccccc13)NC2=O (stereo not drawn) | 82% (active) |
| CC(=O)Nc1ccc(NC(=O)CN2CCCC(C)C2)c(Cl)c1 (stereo not drawn) | 19.8% |
| COC(=O)c1ccc(OC(=O)c2nn(C)cc2Cl)c(OC)c1 | 67.9% (active) |
| O=c1c2ccccc2oc2nc3n(c(=O)c12)CCCS3 | 0.7% |
| Cc1c(NC(=O)c2coc(=O)c(Br)c2)c(=O)n(-c2ccccc2)n1C | -16.3% |
| Cn1c(CNc2nc(-c3ccccc3)cs2)nnc1SCC(=O)c1ccccc1 | 86.5% (active) |
| COc1ccc(OC)c(S(=O)(=O)Nc2ccccc2F)c1 | 85.9% (active) |
| O=C(CCSc1ccccc1)NCCSc1ccccn1 | 71% (active) |
| C=CCSc1nc2ccccc2[nH]1 | 66% (active) |
| CCc1ccc(CCC(=O)Nc2ccc(S(N)(=O)=O)cc2)o1 | -6.2% |
| CCCC(NS(=O)(=O)c1ccc(OC)cc1)C(=O)O (stereo not drawn) | -12.7% |
| CCOc1ccc(S(=O)(=O)Nc2ccc(S(=O)(=O)Nc3cc(OC)ccc3OC)cc2)cc1 | 91.8% (active) |
| CCn1c(SCC(=O)Nc2nc(C)cs2)nnc1C(C)NC(=O)c1ccccc1 (stereo not drawn) | 8.1% |
| CC(C(=O)N1CCOCC1)N1c2cccc3cccc(c23)S1(=O)=O (stereo not drawn) | 80.5% (active) |
| O=C(NCc1cccnc1)c1ccc(CS(=O)(=O)c2ccc(Br)cc2)o1 | 100% (active) |
| Cc1cc(C)c(C)c(S(=O)(=O)Nc2ccc(O)cc2)c1C | 50.9% (active) |
| COc1ccc(N2CCN(C(=O)CSc3nnc4ncccn34)CC2)cc1 | 29.2% |
| Cc1cc(C)cc(OCc2nnc(SCC(=O)OC3CCCCC3)o2)c1 | 4.2% |
| CN(C(=O)C1CCOC1)c1nnc(-c2cccnc2)s1 (stereo not drawn) | 5.3% |

| SMILES | inhibition |
| --- | --- |
| O=C(O)c1cc2ccccc2c(=O)s1 | 15.6% |
| CC(C)OCCCNc1nc2c(c(=O)n(Cc3ccccc3F)c(=O)n2C)n1C | 42.7% |
| CS(=O)(=O)N1CCN(C(=O)Cc2ccccc2)CC1 | 16.8% |
| CCOc1ccc(NCCC(=O)c2ccc3c(c2)OCO3)cc1 | 37.9% |
| O=C(N/N=C/c1ccc(O)c(O)c1)C1c2ccccc2Oc2ccccc21 | -4.1% |
| Cn1c(-c2ccco2)nc2cc3ccccc3cc21 | 53.3% (active) |
| O=C(CCS(=O)(=O)c1ccccc1)Nc1nc2c(s1)CCCC2 | 73.9% (active) |
| CCCS(=O)(=O)Nc1c(C(=O)O)[nH]c2ccccc12 | 11.8% |
| Cc1cccc(OCc2nnc(SCc3nc4cc(C(F)(F)F)ccc4c(=O)[nH]3)o2)c1 | 54% (active) |
| COc1ccc(OC)c(CN2C(=O)CCC2(C)C(=O)NC2CCCCCC2)c1 (stereo not drawn) | 18.1% |
| COc1ccc(N2CCN(C(=O)CSc3nc4cc(OC)c(OC)cc4cc3C#N)CC2)cc1 | 37.5% |
| O=C(Cn1cnc2ccccc2c1=O)NCC1COc2ccccc2O1 (stereo not drawn) | 22.7% |
| COc1ccc([N+](=O)[O-])cc1C1NN=C(c2cccc3ccccc23)S1 (stereo not drawn) | 32.4% |
| CC(C)(C)OC(=O)c1c(N)n(CCCN2CCCC2=O)c2nc3ccccc3nc12 | -3.9% |
| CCCCCCC(=O)N(O)C1CC(=O)N(c2ccccc2)C1=O (stereo not drawn) | 27.1% |
| COc1cc2[nH]c(=S)n(Cc3ccc(C)o3)c(=O)c2cc1OC | -7.9% |
| Cc1ccc(C(c2sc3nc(C)nn3c2O)N2CCN(c3ccccc3)CC2)cc1 (stereo not drawn) | 33.7% |
| CCCCCC(=O)Nc1ccc2oc(-c3ccncc3)nc2c1 | 77.7% (active) |
| c1cc(-c2nn[nH]n2)ccc1CN1CCCCC1 | -11.4% |
| CCn1cc(C(=O)N2CCN(C3CCCCC3)CC2)c2cc(OC)c(OC)cc2c1=O | 13.8% |
| CCSc1nnc(-c2cc3c(s2)-c2ccccc2CC3)o1 | -5.2% |
| Cc1ccccc1NC(=O)c1cnn(-c2ccccc2)c1NC(=O)c1ccco1 | -2.6% |
| Cc1ccccc1-n1nc(C)c2cc(C(=O)NC3CC3)sc21 | 61.4% (active) |
| CCC(=O)NC(Nc1cc(C)ccn1)(C(F)(F)F)C(F)(F)F | 14.8% |
| CCCC1NC(=O)NC(C)=C1C(=O)OCC (stereo not drawn) | 17% |

| SMILES | inhibition |
| --- | --- |
| CCOC(=O)c1c(CN2CCOCC2)n(-c2ccccc2)c2ccc(O)cc12 | 31.8% |
| CCOC(=O)C1=C(c2ccccc2)O/C(=C(/C(=O)OC)C(F)(F)F)S1 | 11.1% |
| O=C(CCc1ccc(S(=O)(=O)NC2CCCCC2)cc1)NCc1ccccc1 | 63.1% (active) |
| O=C(CN1C(=O)NC2(CCCC2)C1=O)Nc1ccc(F)c(F)c1F | 0.4% |
| CCC(=O)c1c[nH]c(C(=O)NCC2CCCO2)c1 (stereo not drawn) | -4.8% |
| Cn1c(=O)cc(SCC(=O)N2CCCC2)c2cc(Cl)ccc21 | -7.5% |
| CC(C)C1N=C2c3ccccc3N=C(SCC(=O)c3ccc(O)c(O)c3)N2C1=O (stereo not drawn) | 16.6% |
| COC(C)(C)[C@]12CC(O)(C(C)C)ON1[C@H]1CCCCC1N2O (stereo partly drawn) | 7% |
| CCOC(=O)N1CCN(CC(=O)Nc2cc(C)nn2-c2nc3ccccc3s2)CC1 | 39.8% |
| CCSc1nc(-c2ccc(OC)cc2)cc(-c2ccc(OC)cc2)c1C#N | 32.3% |
| Cc1nc(SC(C)C)[nH]c(=O)c1Cc1ccccc1 | 38.8% |
| CCOC(=O)c1cc2ccccc2nc1C | 12.8% |
| CCC(=O)Nc1ccc(C(=O)Nc2ccc3c(c2)C(=O)N(CC2CCCO2)C3=O)cc1 (stereo not drawn) | -1% |
| CC(=O)CSc1nnc(CSc2ncccn2)n1C1CCCCC1 | -8.3% |
| Cc1ccc(C(=O)c2c(NC(=O)c3ccccc3)sc(C)c2C)cc1 | 23.7% |
| COc1ccc(Cc2nnc(NC(=O)Cc3cccs3)s2)cc1 | 17.2% |
| O=C(/C=C/c1ccco1)Nc1cccc(-c2nc3ccccc3[nH]2)c1 | 47.9% |
| COc1ccc(C(=O)n2nc(-c3ccc(Cl)cc3)nc2N)cc1OC | 1.7% |
| CCN(CC)CC(=O)Nc1nn(-c2ccccc2)nc1C(N)=O | -19.9% |
| COc1ccc(OC)c(NC(=O)CSc2nc(N)c(-c3ccccc3)c(=O)[nH]2)c1 | 11.1% |
| CC1CCCC(NC(=O)CSc2nccn2C)C1C (stereo not drawn) | 97.2% (active) |
| CCC(=O)OCc1c(C(F)(F)F)nn(C)c1Oc1cccc(C(F)(F)F)c1 | 57.7% (active) |
| CC1CCc2c(c3ccccc3[nH]c2=O)O1 (stereo not drawn) | 25.5% |
